Data on 4 molecules can be found in PMC5540273 (PLoS ONE, 2017).

Holding throughout (settings): concentration: 1 μM, replicates: in singlicate; n = 1
In experiment [1] the test system is T1, ERK4.
T1 construct: gene MAPK4

The test system of experiment [2] is T2, ERK5.
T2 construct: gene MAPK7

Experiment [3] has as its system T3, ERK8.
T3 construct: gene MAPK15

Experiment [4] relates to ERN1.
Experiment [5] relates to T4, FAK.
T4 construct: gene PTK2

Experiment [6] has as its system FER.
Experiment [7] relates to FES.
In experiment [8] the test system is FGFR1.
For experiment [9], the system named is FGFR2.
Experiment [10] has as its system FGFR3.
The test system of experiment [11] is FGFR4.
Experiment [12] has as its system FGR.
The test system of experiment [13] is FLT1.
Experiment [14] relates to FLT3-autoinhibited.
The test system of experiment [15] is FLT3.
The test system of experiment [16] is FLT4.
Experiment [17] has as its system FRK.
For experiment [18], the system named is FYN.
Experiment [19] has as its system GAK.
Experiment [20] concerns T5, GCN2(Kin.Dom.2,S808G).
T5 construct: gene EIF2AK4
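Also: KINOMEscan kinase panel screen.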

As for `O=C(c1ccc(-c2cc(-c3c[nH]nc3-c3ccccn3)ccn2)cc1)N1CCCC1` [GW792479], the “%Inh” value in [1] is 0%; in [2], 23%; in experiment [3] it was 0%; in experiment [4] it was 0%; in experiment [5], 47%; in experiment [6], 0%. Besides, the “%Inh” value in experiment [7] was found to be 5%; in experiment [8], 3%; in [9] it was 1%; in experiment [10], 3%; in [11] it was 0%; in [12] it was 17%. The “%Inh” value in experiment [13] came out at 18%; in [14] it was 0%; in experiment [15], 8%; in experiment [16] it was 0%; in experiment [17] it was 0%; in experiment [18] it was 5%. In addition, the “%Inh” value in experiment [19] is given as 33%; in experiment [20], 0%.

Turning to `Cn1ccc2ncnc(Nc3ccc(Oc4cccc(Cl)c4)c(Cl)c3)c21`, the “%Inh” value in experiment [1] is recorded as 25%; in experiment [2], 22%; in experiment [3], 0%; in experiment [4], 48%; in experiment [5] it was 0%; in experiment [6], 0%. The “%Inh” value in experiment [7] is 8%; in [8], 1%; in [9] it was 6%; in [10], 1%; in [11], 0%; in [12], 0%. The “%Inh” value in [13] is on record as 0%; in experiment [14], 17%; in [15], 0%; in experiment [16] it was 18%; in [17] it was 4%; in [18], 1%. Also, the “%Inh” value in experiment [19] is 0%; in [20], 28%.

For the molecule `CCC(CC)(CC)n1cnc2c(N)ncnc21` [SKF-97620], the “%Inh” value in [1] was 0%; in [2], 0%; in experiment [3], 1%; in experiment [4] it was 26%; in experiment [5], 0%; in experiment [6], 0%. Moreover, the “%Inh” value in [7] is listed as 10%; in experiment [8] it was 17%; in [9], 100%; in experiment [10], 0%; in experiment [11], 4%; in experiment [12] it was 4%. Moreover, the “%Inh” value in [13] is 4%; in experiment [14], 19%; in experiment [15], 11%; in [16] it was 0%; in experiment [17] it was 23%; in experiment [18], 7%. For the same molecule, the “%Inh” value in experiment [19] was 3%; in experiment [20], 0%.

Take `CSc1ccc(NC2=C(c3ccccc3Cl)C(=O)NC2=O)cc1` [SB-342411]: the “%Inh” value is listed as 9% in [1]; 0% in [2]; 0% in [3]; 9% in [4]; 0% in [5]; 5% in experiment [6]. In addition, the “%Inh” value in experiment [7] is reported as 0%; in [8], 11%; in [9] it was 4%; in [10] it was 26%; in experiment [11] it was 16%; in experiment [12] it was 14%. Further, the “%Inh” value in [13] amounted to 6%; in experiment [14], 0%; in experiment [15], 0%; in experiment [16], 1%; in experiment [17], 9%; in [18], 0%. The entries for the “%Inh” value in experiment [19] and in [20] were 14% and 0%, respectively.
